Assay outcomes: PubChem, several laboratories
This is a sample that favours compounds with a hit; in the whole collection about 5.6% have one here.
M18AAP inhibitor – PfM18AAP enzyme inhibition; inhibition, % at 7.35 µM; hit rate 1.2% among 290,000; recombinant PfM18AAP, H-Glu-NHMec fluorogenic cleavage;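 active means inhibition above the campaign mean inhibition over all tested compounds plus 3 SD, cut at about 28% in these data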
Cardio protect – modulators protecting cardiomyocytes from myocardial damage | H9c2 cardiomyocytes, H2O2 injury protection, ATPLite, 2 h | protection from H2O2 cell death, % at 20 µM | hit rate 0.63% among 360,000;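 active means compounds giving at least 50% protection of heart cells from peroxide-induced death in the single-dose screen, raw or plate-pattern-corrected value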
PfG6PD inh – PfG6PD (Plasmodium falciparum) enzyme inhibition; hit rate 0.78% among 350,000; inhibition, % at 20 µM; PfGluPho enzyme, NADPH resazurin-diaphorase fluorescence;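 active means inhibition reaching at least a set limit at 20 µM in the primary screen, cut at about 59% in these data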
ALR H2O2 inh – blocks human ALR sulfhydryl oxidase activity. purified ALR, DTT oxidation, H2O2 HRP-luminol luminescence. inhibition, % (test concentration not listed). P55789. hit rate 3.8% among 290,000;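 active means mean replicate inhibition above about 79%, with every replicate also reaching it, limit read from the data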
Target sequence (P55789 whole entry, looked up): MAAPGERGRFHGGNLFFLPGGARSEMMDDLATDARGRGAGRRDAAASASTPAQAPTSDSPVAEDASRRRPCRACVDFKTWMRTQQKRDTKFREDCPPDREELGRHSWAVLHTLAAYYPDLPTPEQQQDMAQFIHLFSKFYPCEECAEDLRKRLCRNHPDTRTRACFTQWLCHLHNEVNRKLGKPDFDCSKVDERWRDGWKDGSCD
PHOSPHO1 block – inhibitors of human PHOSPHO1 phosphatase; Q8TCT1; recombinant PHOSPHO1, absorbance phosphatase assay; inhibition, % at 13.3 µM; hit rate 1.1% among 290,000; AID 1565; in the data active means inhibition above about 60%
Target sequence (Q8TCT1 whole entry, looked up): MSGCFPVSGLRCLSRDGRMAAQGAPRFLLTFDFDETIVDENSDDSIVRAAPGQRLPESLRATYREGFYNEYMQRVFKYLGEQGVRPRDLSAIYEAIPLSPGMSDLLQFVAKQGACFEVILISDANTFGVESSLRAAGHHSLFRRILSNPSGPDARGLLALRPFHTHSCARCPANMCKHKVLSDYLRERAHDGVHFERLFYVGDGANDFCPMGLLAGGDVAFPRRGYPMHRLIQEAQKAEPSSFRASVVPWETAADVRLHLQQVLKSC
Large screens that a line does not name were inactive.

O=C(Cc1ccccc1)NN=Cc1ccccc1	none (no result: M18AAP inhibitor, ALR H2O2 inh, PHOSPHO1 block)
O=C(Nc1ccccc1N1CCCC1)c1ccccc1Cl	ALR H2O2 inh 98.5 (no result: PHOSPHO1 block)
Cc1cc(O)c2c(c1)C(=O)c1cccc(O)c1C2=O	none (no result: Cardio protect, PfG6PD inh, ALR H2O2 inh)
Cc1ccc(NS(=O)(=O)c2cc([N+](=O)[O-])ccc2NNC(=S)Nc2cccc(Cl)c2)c(C)c1	M18AAP inhibitor 32
C[C@H](CO)N1C[C@H](C)[C@@H](CN(C)C(=O)Nc2ccc(C(F)(F)F)cc2)Oc2ccc(NS(=O)(=O)c3cn(C)cn3)cc2C1=O	none (no result: M18AAP inhibitor, PHOSPHO1 block)
COc1cc(CNc2ccc(N3CCN(C(C)=O)CC3)cc2)ccc1OCc1ccccc1	ALR H2O2 inh 99
COC(=O)c1ccccc1S(=O)(=O)N(Cc1ccco1)Cc1cc2cc(OC)ccc2[nH]c1=O	Cardio protect 59
CC1Cc2ccccc2N1C(=O)CSc1nc2c(c(=O)n(C)c(=O)n2C)n1Cc1ccc(F)cc1 (configuration not stated)	Cardio protect 50 (no result: PHOSPHO1 block)
CC(C)Oc1cc(F)ccc1-c1cc(C(=O)Nc2cccc(C(F)(F)F)c2)[nH]n1	none (no result: M18AAP inhibitor, PfG6PD inh, ALR H2O2 inh, PHOSPHO1 block)
COCCn1c(=NC(=O)c2nc3ccccc3s2)sc2cc(S(C)(=O)=O)ccc21	Cardio protect 58
C#CCCOC(=O)Nc1ccccc1	none
CC(OC(=O)c1cc(-c2cccnc2)nc2ccccc12)C(=O)Nc1ccc2ccccc2c1 (configuration not stated)	Cardio protect 67
COc1ccc(C2=NS(=O)(=O)N(C)C(C(=O)N3CCc4ccccc4C3)=C2)cc1OC	none
COc1ccccc1-c1cnc(C(O)c2c(C)cc(C)cc2C)[nH]1 (configuration not stated)	none (no result: M18AAP inhibitor, PfG6PD inh, ALR H2O2 inh, PHOSPHO1 block)
COc1cc(-c2nnc3sc(Cc4ccccc4)nn23)cc(OC)c1OC	PHOSPHO1 block 70
CC1=CC(=C(C#N)c2nc3ccccc3s2)C=C(C)N1CC1CCCO1 (configuration not stated)	ALR H2O2 inh 95
CCC(=O)N1CCN=C1SCc1c(F)cccc1Cl	ALR H2O2 inh 99
O=C(Nc1ncccc1Cl)c1cc2ccccc2o1	none
Cc1cc(C)n(CC(O)CN2c3ccccc3Sc3ccccc32)n1 (configuration not stated)	ALR H2O2 inh 99.2
O=C(O)c1ccccc1Nc1ccc([N+](=O)[O-])cc1	none
COC(C/C=C\C(=O)[C@@H](C)OCc1ccccc1)OC	none (no result: M18AAP inhibitor, Cardio protect, PfG6PD inh, PHOSPHO1 block)
CC(=O)Nc1ccc(NC(=O)CSc2ncc(C(=O)Nc3ccccc3)c(=O)n2C)cc1	ALR H2O2 inh 99 (no result: M18AAP inhibitor, PHOSPHO1 block)
CCc1cccc(NC(=O)C2CCCN(S(=O)(=O)c3cccnc3)C2)c1 (configuration not stated)	none
CCC(=O)OCCNc1cc(Sc2nccn2C)c2nonc2c1[N+](=O)[O-]	ALR H2O2 inh 97
O=C(NNC(=O)c1ccc2c(c1)OCO2)NC1CCCCC1	M18AAP inhibitor 30
C=CCOc1ccccc1C(=O)/C=C1/C(=O)Nc2ccccc21	M18AAP inhibitor 31 (no result: ALR H2O2 inh)
CCN1CCN(CCCNC(=O)c2ccc3c(c2)NC(=O)/C(=C\c2cccc(C)c2)S3)CC1	none
COc1ccc(C(=O)NNC(=O)CCc2nc3ccccc3c(=O)[nH]2)cc1	Cardio protect 64 (no result: M18AAP inhibitor, PHOSPHO1 block)
O=C(NNC(=S)Nc1ccccc1)c1cc(-c2cccnc2)nc2ccccc12	none (no result: ALR H2O2 inh)
Cc1cc(C)n2nc(SCC(=O)c3cc(C)n(-c4cc(C)on4)c3C)nc2n1	PHOSPHO1 block 102.3
CCOC(=O)/C(=N\Nc1cc(Cl)ccc1Cl)N1CCOCC1	ALR H2O2 inh 98
COc1cccc(NC(=O)COC(=O)c2ccccc2C(=O)N(C)c2ccccc2)c1	none (no result: M18AAP inhibitor, PHOSPHO1 block)
CCc1nc(C)cn1S(=O)(=O)c1ccc2c(c1)OCCO2	none (no result: M18AAP inhibitor, ALR H2O2 inh, PHOSPHO1 block)
CCOc1ccc(NC(=O)CSCc2cnn(-c3ccccc3)c2-n2cccc2)cc1	ALR H2O2 inh 99
CCN(CC)CCNC(=O)c1ccc(NC(=O)c2ccc(Cl)c(S(=O)(=O)Nc3ccccc3OC)c2)cc1	none (no result: Cardio protect, PfG6PD inh, ALR H2O2 inh)
C=CCc1ccc(O)c(-c2ccc(O)c(CC=C)c2)c1	ALR H2O2 inh 98
Cc1ccc(NC(=O)Nc2nc(-c3ccc(C)s3)cs2)cc1	M18AAP inhibitor 28
Cc1c(C)n(CC(O)CN(CCO)CCO)c2ccccc12 (configuration not stated)	none
CCN(CC)S(=O)(=O)c1cc(NC(=O)CSc2nnc(N)s2)ccc1C	none (no result: M18AAP inhibitor, PHOSPHO1 block)
O=C(COc1cccc2c1CCNC2=O)Nc1ccc(Cl)cc1	Cardio protect 64 (no result: M18AAP inhibitor, ALR H2O2 inh, PHOSPHO1 block)
CCc1nnc(NC(=O)CSc2nnc(COc3ccccc3)n2Cc2ccccc2)s1	PHOSPHO1 block 60
O=C(O)c1ccc(-n2c(-c3ccccc3)n[nH]c2=S)cc1	none
Cc1ccc(S(=O)(=O)N2CCOCC2)cc1C(=O)N1CCN(S(=O)(=O)c2ccccc2F)CC1	none (no result: M18AAP inhibitor, ALR H2O2 inh, PHOSPHO1 block)
O=C(C1CCCN(S(=O)(=O)c2ccc(Br)cc2)C1)N1CCOCC1 (configuration not stated)	none
C=CCNC(=O)C1CC1(c1cccc(C)c1)c1cccc(C)c1 (configuration not stated)	none (no result: M18AAP inhibitor, PHOSPHO1 block)
CC1CCCN(C(=O)C2CCN(c3nc(-c4ccccc4)nc4c3CCC4)CC2)C1 (configuration not stated)	PHOSPHO1 block 66
O=C(NNc1ncnc2sccc12)c1ccc(Cl)cc1	M18AAP inhibitor 28
Cc1cccc(/C=N/Nc2nncc3ccccc23)c1	ALR H2O2 inh 97
CCOC(=O)C(C)Oc1ccc(C2NC(=O)NC(C)=C2C(C)=O)cc1Br (configuration not stated)	Cardio protect 55
CC(=O)NS(=O)(=O)c1ccc(N=c2ssc3c2-c2ccc(C)cc2NC3(C)C)cc1	ALR H2O2 inh 100
O=C(C[C@H]1C/C=C\CC[C@@H](Cc2ccc(F)cc2)C(=O)OC[C@H]2CCCN2C1=O)N[C@@H](CO)Cc1ccccc1	none (no result: M18AAP inhibitor, PHOSPHO1 block)
COC(=O)C(C)n1cnc2c(nnn2-c2cccc(OC)c2)c1=O (configuration not stated)	none
COCc1ccc(C(=O)N2CCCC(Nc3ccc4c(c3)OCCO4)C2)o1 (configuration not stated)	ALR H2O2 inh 98.7
O=C(CSc1ccccc1)N1CCCC(N2CCN(c3ccccc3)CC2)C1 (configuration not stated)	ALR H2O2 inh 99
Cc1cc(NC(=O)Nc2cccc(C)c2C)no1	ALR H2O2 inh 99
Cc1cc(-n2c(C)cc(C(=O)CSc3ncnc4ccccc34)c2C)no1	ALR H2O2 inh 98.3, PHOSPHO1 block 84.1
COc1ccc2[nH]c(=O)c(CN(CC3CCCO3)S(=O)(=O)c3ccccc3)cc2c1 (configuration not stated)	none
Cc1nnc(SCC(=O)Nc2ccc(N3CCOCC3)cc2)n1Cc1ccccc1	ALR H2O2 inh 99 (no result: M18AAP inhibitor, PHOSPHO1 block)
COc1ccc(CN(C)C(=O)C2CSC3(C)CCC(=O)N23)c(OC)c1 (configuration not stated)	none (no result: M18AAP inhibitor, ALR H2O2 inh, PHOSPHO1 block)
CCn1c(SCC(=O)Nc2cccc(NC(C)=O)c2)nnc1-c1ccco1	none
CCN(c1ccccc1C(=O)O)S(=O)(=O)c1cccc2nsnc12	none
CCOP(=O)(OCC)C(Nc1ccc(OC)cc1)c1ccco1 (configuration not stated)	ALR H2O2 inh 95
CCn1c(N)c(C(=O)NCc2cccnc2)sc1=S	ALR H2O2 inh 99
COc1ccc([N+](=O)[O-])cc1NC(=O)COC(C)=O	PHOSPHO1 block 65
CCN(CC(=O)Nc1cc(Cl)ccc1C)C(=O)c1ccc(=O)n(Cc2ccccc2)n1	PHOSPHO1 block 62
